Test results as given in PubChem BioAssay (NCI).
The panel holds about 83,000 compounds, 20% with a hit somewhere; the sample as a whole holds those more often.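 Note: values are percent growth. 100 is the growth of untreated cells, values between 100 and 0 indicate rising inhibition; between -100 and 0 indicates cell death.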 Activity calls are given as the source filed them. Rule for the calls: active = growth percent below 10; inactive = the rest.

Columns and labels:
Assay in all cases: NCI-60 one-dose screen, 48 h (100 = growth as untreated, 0 = no growth, -100 = all killed)
SN12C renal = conditions: 10 µM unless noted
UO-31 renal = conditions: 10 µM unless noted
TK-10 renal = conditions: 10 µM unless noted
ACHN renal = conditions: 10 µM unless noted
CAKI-1 renal = conditions: 10 µM unless noted
A498 renal = conditions: 10 µM unless noted
CCRF-CEM leukemia = conditions: 10 µM unless noted
MOLT-4 leukemia = conditions: 10 µM unless noted
SR leukemia = conditions: 10 µM unless noted
RPMI-8226 leukemia = conditions: 10 µM unless noted
OVCAR-8 ovarian = conditions: 10 µM unless noted
OVCAR-5 ovarian = conditions: 10 µM unless noted
OVCAR-4 ovarian = conditions: 10 µM unless noted
SK-OV-3 ovarian = conditions: 10 µM unless noted
IGROV1 ovarian = conditions: 10 µM unless noted
OVCAR-3 ovarian = conditions: 10 µM unless noted
HS 578T breast = conditions: 10 µM
EKVX NSCLC = conditions: 10 µM unless noted
NCI/ADR-RES ovarian = conditions: 10 µM unless noted

Measured: growth

Cc1nc2ccc(Nc3nc(Cl)nc(N4CCOCC4)n3)cc2n1Cc1ccccc1
inactive: SN12C renal 78.2% | UO-31 renal 73.8% | TK-10 renal 44.7% | ACHN renal 79.4% | CAKI-1 renal 104% | A498 renal 91.7% | CCRF-CEM leukemia 45.7% | MOLT-4 leukemia 25.8% | SR leukemia 18.5% | RPMI-8226 leukemia 74.4% | OVCAR-8 ovarian 44% | OVCAR-5 ovarian 104% | OVCAR-4 ovarian 126% | SK-OV-3 ovarian 93.7% | OVCAR-3 ovarian 98.4% | HS 578T breast 81.4%
active: IGROV1 ovarian -1.16%

COc1ccc(/C(=C\c2cc(OC)c(OC)c(OC)c2)C(=O)N2CCCNCC2)cc1
inactive: EKVX NSCLC 104% | UO-31 renal 85.9% | TK-10 renal 101% | ACHN renal 109% | A498 renal 99.1% | CCRF-CEM leukemia 99.9% | MOLT-4 leukemia 94.7% | SR leukemia 103% | RPMI-8226 leukemia 107% | OVCAR-8 ovarian 103% | OVCAR-5 ovarian 111% | OVCAR-4 ovarian 112% | SK-OV-3 ovarian 103% | IGROV1 ovarian 113% | OVCAR-3 ovarian 116% | HS 578T breast 107% | NCI/ADR-RES ovarian 112%

Cc1ccc(-c2nc3ccccc3c(=O)n2/N=C/c2cccc3ccccc23)cc1
inactive: SN12C renal 82.3% | UO-31 renal 48.3% | TK-10 renal 101% | ACHN renal 80.7% | CAKI-1 renal 54.4% | A498 renal 109% | CCRF-CEM leukemia 55.2% | MOLT-4 leukemia 55.9% | SR leukemia 49.8% | RPMI-8226 leukemia 73.6% | OVCAR-8 ovarian 84.2% | OVCAR-5 ovarian 102% | OVCAR-4 ovarian 76.2% | SK-OV-3 ovarian 76.4% | IGROV1 ovarian 50.1% | OVCAR-3 ovarian 71.6% | HS 578T breast 100% | NCI/ADR-RES ovarian 78.6%

O=C1/C(=C\c2cccn2C(=O)c2ccccc2)c2ccccc2N1c1c(Cl)cccc1Cl
inactive: EKVX NSCLC 80.5% | UO-31 renal 66.8% | TK-10 renal 86.4% | ACHN renal 79% | CAKI-1 renal 87.8% | A498 renal 90.4% | CCRF-CEM leukemia 14.3% | SR leukemia 25% | RPMI-8226 leukemia 69.6% | OVCAR-8 ovarian 87% | OVCAR-5 ovarian 87.9% | OVCAR-4 ovarian 59.4% | SK-OV-3 ovarian 95% | IGROV1 ovarian 71.2% | OVCAR-3 ovarian 70.4% | HS 578T breast 95.6% | NCI/ADR-RES ovarian 82.2%

Cc1ccc(NC(=O)c2[nH]c(SCCN(C)C)nc2-c2ccc(F)cc2)cc1Nc1ccc2ncn(C)c(=O)c2c1
active: SR leukemia -24.9%
inactive: EKVX NSCLC 75.2% | SN12C renal 64.6% | TK-10 renal 63% | ACHN renal 69% | A498 renal 61.2% | CCRF-CEM leukemia 61.6% | RPMI-8226 leukemia 40.8% | OVCAR-8 ovarian 70% | OVCAR-5 ovarian 42.6% | OVCAR-4 ovarian 70.8% | SK-OV-3 ovarian 88.4% | IGROV1 ovarian 39.8% | OVCAR-3 ovarian 78.9% | HS 578T breast 60.6% | NCI/ADR-RES ovarian 93.2%

CCOC(=O)C1=C(C)NC(SCc2nnc(-c3ccc(Cl)cc3)o2)=NC1c1ccc(Cl)cc1 (stereo not given)
active: MOLT-4 leukemia 7.02%
inactive: EKVX NSCLC 80.2% | TK-10 renal 77.5% | ACHN renal 64.1% | CAKI-1 renal 61.6% | A498 renal 80.7% | CCRF-CEM leukemia 39.7% | SR leukemia 42.9% | RPMI-8226 leukemia 35.8% | OVCAR-8 ovarian 74.8% | OVCAR-5 ovarian 89.6% | OVCAR-4 ovarian 70% | SK-OV-3 ovarian 82.6% | IGROV1 ovarian 62.3% | OVCAR-3 ovarian 70.8% | HS 578T breast 83.7% | NCI/ADR-RES ovarian 69.9%

COc1cc(C2CC(c3ccc(Cl)cc3)=NN2C=O)ccc1OS(=O)(=O)c1ccc(C)cc1 (stereo not given)
inactive: SN12C renal 97.1% | UO-31 renal 85.2% | TK-10 renal 110% | ACHN renal 90.9% | CAKI-1 renal 81.4% | A498 renal 74.1% | CCRF-CEM leukemia 76.3% | MOLT-4 leukemia 91.5% | SR leukemia 99.8% | RPMI-8226 leukemia 82.4% | OVCAR-8 ovarian 90.3% | OVCAR-5 ovarian 87.2% | OVCAR-4 ovarian 112% | SK-OV-3 ovarian 96.3% | IGROV1 ovarian 94.4% | OVCAR-3 ovarian 102% | HS 578T breast 86.8%

CN(C)CCOc1nc2c3ccncc3cc(-c3cccc(Cl)c3)c2c2cnccc12
inactive: EKVX NSCLC 37.4% | UO-31 renal 14.9% | TK-10 renal 30.7% | ACHN renal 14.5% | CAKI-1 renal 29.6% | A498 renal 35.5% | OVCAR-8 ovarian 18.2% | OVCAR-4 ovarian 33.5% | SK-OV-3 ovarian 46.8% | IGROV1 ovarian 28.9% | OVCAR-3 ovarian 45.6% | HS 578T breast 54.3% | NCI/ADR-RES ovarian 15.4%
active: CCRF-CEM leukemia 3.4% | MOLT-4 leukemia -14.7% | SR leukemia -27.7% | RPMI-8226 leukemia 9%

O=C1/C(=C\c2cccn2Cc2ccc(F)cc2)c2ccccc2N1c1c(Cl)cccc1Cl
inactive: EKVX NSCLC 54.6% | UO-31 renal 51.8% | TK-10 renal 81% | ACHN renal 62.9% | CAKI-1 renal 67.5% | A498 renal 106% | CCRF-CEM leukemia 83% | SR leukemia 76% | RPMI-8226 leukemia 74.6% | OVCAR-5 ovarian 81.9% | OVCAR-4 ovarian 34.1% | SK-OV-3 ovarian 96.2% | IGROV1 ovarian 55.8% | OVCAR-3 ovarian 80.7% | HS 578T breast 92.9% | NCI/ADR-RES ovarian 76.1%

COc1cc(-c2csc(NC(=O)Nc3cccc(C(F)(F)F)c3)n2)cc(OC)c1OC
inactive: EKVX NSCLC 38.3% | UO-31 renal 46% | TK-10 renal 49.4% | ACHN renal 31.3% | CAKI-1 renal 48.2% | A498 renal 59.1% | CCRF-CEM leukemia 28.1% | MOLT-4 leukemia 18.1% | SR leukemia 67.3% | RPMI-8226 leukemia 18.6% | OVCAR-8 ovarian 22.6% | OVCAR-5 ovarian 80.3% | OVCAR-4 ovarian 29.9% | SK-OV-3 ovarian 80.7% | IGROV1 ovarian 59.6% | OVCAR-3 ovarian 37.7% | HS 578T breast 71.2% | NCI/ADR-RES ovarian 26.5%

Cc1cc(O)c(C2=NN(c3ccc(S(N)(=O)=O)cc3)C(c3ccc(Cl)cc3)C2)c(C)c1Cl (stereo not given)
inactive: EKVX NSCLC 49.7% | UO-31 renal 66.6% | TK-10 renal 80% | ACHN renal 58.7% | A498 renal 87.2% | CCRF-CEM leukemia 11.6% | MOLT-4 leukemia 14.3% | OVCAR-5 ovarian 95.2% | OVCAR-4 ovarian 58.9% | SK-OV-3 ovarian 81.6% | IGROV1 ovarian 20.6% | OVCAR-3 ovarian 68.1% | HS 578T breast 71.2% | NCI/ADR-RES ovarian 80.3%
active: SR leukemia -24.1% | RPMI-8226 leukemia -37.6% | OVCAR-8 ovarian 5.73%

Nc1nc(N)c2c(n1)NC(c1sc(Cl)nc1Cl)CC(c1ccccc1)=N2 (stereo not given)
inactive: SN12C renal 48.7% | UO-31 renal 46.6% | TK-10 renal 70.8% | ACHN renal 61.5% | CAKI-1 renal 44.8% | A498 renal 19.7% | CCRF-CEM leukemia 38.9% | MOLT-4 leukemia 26% | SR leukemia 19.9% | RPMI-8226 leukemia 45.3% | OVCAR-8 ovarian 60.7% | OVCAR-5 ovarian 76.7% | OVCAR-4 ovarian 94% | SK-OV-3 ovarian 74% | IGROV1 ovarian 50.5% | OVCAR-3 ovarian 40.4% | HS 578T breast 48.1%

ClCc1cccc(CSc2ncnc3c2ncn3Cc2cccc(CCl)c2)c1
active: CCRF-CEM leukemia 3.41% | MOLT-4 leukemia 5.6% | RPMI-8226 leukemia -10.6% | OVCAR-8 ovarian -16.4% | OVCAR-4 ovarian 8.74% | NCI/ADR-RES ovarian -6.49%
inactive: EKVX NSCLC 92.9% | UO-31 renal 40.6% | TK-10 renal 48.4% | ACHN renal 70.1% | A498 renal 76.2% | SK-OV-3 ovarian 65.5% | IGROV1 ovarian 14% | OVCAR-3 ovarian 28.4% | HS 578T breast 47.7%

N#Cc1ccc(NC(=O)Nc2nc3ccc(OC(F)(F)F)cc3s2)cc1
inactive: OVCAR-5 ovarian 16% | IGROV1 ovarian 13.2% | OVCAR-3 ovarian 28.9%
active: EKVX NSCLC -6.94% | SN12C renal -4.65% | UO-31 renal -2.76% | ACHN renal -10.6% | CAKI-1 renal -15.5% | A498 renal -28.1% | CCRF-CEM leukemia 3.09% | MOLT-4 leukemia -13.9% | SR leukemia -38.4% | RPMI-8226 leukemia -9.16% | OVCAR-8 ovarian 8.91% | SK-OV-3 ovarian 0.444% | HS 578T breast -0.817% | NCI/ADR-RES ovarian -13.8%

CCOC(=O)C1=C(C)NC(SCc2nnc(-c3ccc(Cl)cc3)o2)=NC1c1ccc(Br)cc1 (stereo not given)
inactive: EKVX NSCLC 71.3% | UO-31 renal 52.6% | TK-10 renal 79.9% | ACHN renal 69.7% | CAKI-1 renal 67.2% | A498 renal 73.2% | CCRF-CEM leukemia 43.4% | SR leukemia 38.8% | RPMI-8226 leukemia 38.4% | OVCAR-8 ovarian 72.7% | OVCAR-5 ovarian 93.9% | OVCAR-4 ovarian 69.6% | SK-OV-3 ovarian 82% | IGROV1 ovarian 65.5% | OVCAR-3 ovarian 77.5% | HS 578T breast 87.1% | NCI/ADR-RES ovarian 67.5%
active: MOLT-4 leukemia 8.29%

O=C(Nc1ccc(Oc2ccc(NC(=O)Nc3ccccc3Cl)cc2)cc1)Nc1ccccc1Cl
active: IGROV1 ovarian -62.3% | OVCAR-3 ovarian -38.3%
inactive: EKVX NSCLC 76.5% | SN12C renal 44.1% | TK-10 renal 75.1% | ACHN renal 67.4% | CCRF-CEM leukemia 42.4% | OVCAR-8 ovarian 56.1% | OVCAR-5 ovarian 101% | OVCAR-4 ovarian 29.7% | SK-OV-3 ovarian 76.5% | HS 578T breast 34.5% | NCI/ADR-RES ovarian 70.3%

Cc1ccc(NC(=O)c2nc(S(C)=O)oc2-c2ccc(F)cc2)cc1Nc1nccc(-c2cccnc2)n1 (stereo not given)
active: MOLT-4 leukemia 0.215% | SR leukemia -14.7% | RPMI-8226 leukemia 5.05%
inactive: EKVX NSCLC 73.8% | SN12C renal 38.7% | TK-10 renal 130% | ACHN renal 31.5% | A498 renal 107% | OVCAR-8 ovarian 37.9% | OVCAR-5 ovarian 112% | OVCAR-4 ovarian 108% | SK-OV-3 ovarian 90.3% | IGROV1 ovarian 33.1% | OVCAR-3 ovarian 18.8% | HS 578T breast 82% | NCI/ADR-RES ovarian 95.9%

COc1ccc(/C=C2\Cc3c(Br)cccc3C2=O)c(OC)c1
inactive: EKVX NSCLC 59.8% | UO-31 renal 78.3% | TK-10 renal 90.6% | ACHN renal 59.8% | CAKI-1 renal 79.4% | A498 renal 83.1% | CCRF-CEM leukemia 97.8% | MOLT-4 leukemia 94.1% | SR leukemia 52.2% | RPMI-8226 leukemia 60.9% | OVCAR-8 ovarian 80.8% | OVCAR-4 ovarian 72.1% | SK-OV-3 ovarian 80.8% | IGROV1 ovarian 74.1% | OVCAR-3 ovarian 67.2% | HS 578T breast 80.5% | NCI/ADR-RES ovarian 50.1%
